Laboratory results: PubChem BioAssay AID1159580 (chemical genetic matrix, 2015)
In all, about 5,500 compounds went through this assay and about 2,000 (36%) were called active. Inconclusive results (about 18%) are left out. No stated cut-off is given here; in the data, active means normalized growth mostly below about 0.91 (no sharp cut-off); inconclusive means no clear call, values can overlap the other calls; inactive means mostly above about 0.92. Some of the results follow.

Assay: chemical genetic growth profiling, strain panel (AID 1159580);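 further: tested at 20 µM; growth read once vehicle control cultures reached saturation at 30 °C; 1 = growth at the plate median or of vehicle wells; lower values mean less growth of the strain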
Details: growth OD

Measured: normalized growth

O=C1NN=C2C3CC4CC12CC1(C3)C(=O)NN=C41
inactive: S. cerevisiae deletion strains, locus YAL013W, strain DEP1, active compounds read low 0.992 | S. cerevisiae deletion strains, locus YBR229C, strain ROT2, active compounds read low 0.999 | S. cerevisiae deletion strains, locus YDL101C, strain DUN1, active compounds read low 1 | S. cerevisiae deletion strains, locus YDL134C, strain PPH21, active compounds read low 1.01 | S. cerevisiae deletion strains, locus YDR150W, strain NUM1, active compounds read low 1 | S. cerevisiae deletion strains, locus YEL061C, strain CIN8, active compounds read low 0.997 | S. cerevisiae deletion strains, locus YGR078C, strain PAC10, active compounds read low 1.01 | S. cerevisiae deletion strains, locus YGR229C, strain SMI1, active compounds read low 1 | S. cerevisiae deletion strains, locus YHR030C, strain SLT2, active compounds read low 1.03 | S. cerevisiae deletion strains, locus YHR087W, strain rtc3, active compounds read low 0.974 | S. cerevisiae deletion strains, locus YJR043C, strain POL32, active compounds read low 1.02 | S. cerevisiae deletion strains, locus YJR075W, strain HOC1, active compounds read low 1.02 | S. cerevisiae deletion strains, locus YLR039C, strain RIC1, active compounds read low 1.05 | S. cerevisiae deletion strains, locus YLR058C, strain SHM2 (second series), active compounds read low 1 | S. cerevisiae deletion strains, locus YLR085C, strain ARP6, active compounds read low 0.989 | S. cerevisiae deletion strains, locus YLR262C, strain YPT6, active compounds read low 1.03 | S. cerevisiae deletion strains, locus YML094W, strain GIM5, active compounds read low 0.974 | S. cerevisiae deletion strains, locus YMR219W, strain ESC1, active compounds read low 1 | S. cerevisiae deletion strains, locus YMR263W, strain SAP30, active compounds read low 0.974 | S. cerevisiae deletion strains, locus YNL153C, strain GIM3, active compounds read low 1.02 | S. cerevisiae deletion strains, locus YNL298W, strain CLA4 (second series), active compounds read low 0.983 | S. cerevisiae deletion strains, locus YNL322C, strain KRE1, active compounds read low 1.02 | S. cerevisiae deletion strains, locus YNR030W, strain Alg12, active compounds read low 0.978 | S. cerevisiae deletion strains, locus YPL055C, strain LGE1, active compounds read low 0.981 | S. cerevisiae deletion strains, locus YPL241C, strain CIN2, active compounds read low 0.998 | S. cerevisiae deletion strains, locus YPR135W, strain CTF4, active compounds read low 1.01 | S. cerevisiae strains, strain wild type, active compounds read low 0.999

C=CC1C2=CCOC(=O)C2=COC1OC1OC(CO)C(O)C(O)C1O (centres undefined)
inactive: S. cerevisiae deletion strains, locus YAL021C, strain ccr4, active compounds read low 1.02 | S. cerevisiae deletion strains, locus YAL026C, strain drs2, active compounds read low 1.02 | S. cerevisiae deletion strains, locus YAL030W, strain snc1, active compounds read low 1.02 | S. cerevisiae deletion strains, locus YBL061C, strain skt5, active compounds read low 1.01 | S. cerevisiae deletion strains, locus YBR009C, strain hhf1, active compounds read low 1.02 | S. cerevisiae deletion strains, locus YBR023C, strain chs3, active compounds read low 1.01 | S. cerevisiae deletion strains, locus YBR171W, strain sec66, active compounds read low 1.02 | S. cerevisiae deletion strains, locus YBR231C, strain swc5, active compounds read low 1.02 | S. cerevisiae deletion strains, locus YBR279W, strain paf1, active compounds read low 1.01 | S. cerevisiae deletion strains, locus YCL011C, strain gbp2, active compounds read low 1.02 | S. cerevisiae deletion strains, locus YCL016C, strain dcc1, active compounds read low 1.01 | S. cerevisiae deletion strains, locus YCL061C, strain MRC1, active compounds read low 1.02 | S. cerevisiae deletion strains, locus YCL069W, strain vba3, active compounds read low 1.02 | S. cerevisiae deletion strains, locus YCR088W, strain abp1, active compounds read low 1.02 | S. cerevisiae deletion strains, locus YDL005C, strain med2, active compounds read low 1.01 | S. cerevisiae deletion strains, locus YDL040C, strain nat1, active compounds read low 1.02 | S. cerevisiae deletion strains, locus YDR001C, strain nth1, active compounds read low 1.02 | S. cerevisiae deletion strains, locus YDR069C, strain doa4, active compounds read low 1.02 | S. cerevisiae deletion strains, locus YDR137W, strain rgp1, active compounds read low 1.08 | S. cerevisiae deletion strains, locus YDR159W, strain sac3, active compounds read low 1.02 | S. cerevisiae deletion strains, locus YDR195W, strain ref2 1.01 | S. cerevisiae deletion strains, locus YDR297W, strain sur2, active compounds read low 1.02 | S. cerevisiae deletion strains, locus YDR334W, strain swr1, active compounds read low 1.02 | S. cerevisiae deletion strains, locus YDR335W, strain msn5, active compounds read low 1.02 | S. cerevisiae deletion strains, locus YDR392W, strain spt3, active compounds read low 1.02 | S. cerevisiae deletion strains, locus YEL003W, strain gim4, active compounds read low 1.02 | S. cerevisiae deletion strains, locus YEL037C, strain rad23, active compounds read low 1.02 | S. cerevisiae deletion strains, locus YEL061C, strain CIN8 (second series), active compounds read low 1.03 | S. cerevisiae deletion strains, locus YER015W, strain faa2, active compounds read low 1.01 | S. cerevisiae deletion strains, locus YER016W, strain bim1, active compounds read low 1.02 | S. cerevisiae deletion strains, locus YER111C, strain swi4, active compounds read low 1.01 | S. cerevisiae deletion strains, locus YER155C, strain BEM2 (second series), active compounds read low 1.05 | S. cerevisiae deletion strains, locus YFR010W, strain ubp6, active compounds read low 1.03 | S. cerevisiae deletion strains, locus YGL167C, strain pmr1, active compounds read low 1.02 | S. cerevisiae deletion strains, locus YGL173C, strain kem1, active compounds read low 1.02 | S. cerevisiae deletion strains, locus YGL227W, strain vid30, active compounds read low 1.03 | S. cerevisiae deletion strains, locus YGL240W, strain doc1, active compounds read low 1.02 | S. cerevisiae deletion strains, locus YGL253W, strain hxk2, active compounds read low 1.03 | S. cerevisiae deletion strains, locus YHR013C, strain ard1, active compounds read low 1.04 | S. cerevisiae deletion strains, locus YHR027C, strain rpn1, active compounds read low 1.02 | S. cerevisiae deletion strains, locus YHR142W, strain chs7, active compounds read low 1.04 | S. cerevisiae deletion strains, locus YJL092W, strain hpr5, active compounds read low 1.01 | S. cerevisiae deletion strains, locus YJL095W, strain BCK1 (second series), active compounds read low 1.02 | S. cerevisiae deletion strains, locus YJL115W, strain asf1, active compounds read low 1.03 | S. cerevisiae deletion strains, locus YJL129C, strain trk1, active compounds read low 1.04 | S. cerevisiae deletion strains, locus YJL154C, strain vps35, active compounds read low 1.01 | S. cerevisiae deletion strains, locus YJL164C, strain tpk1, active compounds read low 1.02 | S. cerevisiae deletion strains, locus YJL166W, strain qcr8, active compounds read low 1.02 | S. cerevisiae deletion strains, locus YJL187C, strain SWE1, active compounds read low 1.02 | S. cerevisiae deletion strains, locus YKL160W, strain elf1, active compounds read low 1.01 | S. cerevisiae deletion strains, locus YKR026C, strain gcn3, active compounds read low 1.02 | S. cerevisiae deletion strains, locus YKR091W, strain srl3, active compounds read low 1.02 | S. cerevisiae deletion strains, locus YLL001W, strain dnm1, active compounds read low 1.02 | S. cerevisiae deletion strains, locus YLL026W, active compounds read low 1.01 | S. cerevisiae deletion strains, locus YLL041C, strain sdh2, active compounds read low 1.02 | S. cerevisiae deletion strains, locus YLR027C, strain aat2, active compounds read low 1.01 | S. cerevisiae deletion strains, locus YLR221C, strain rsa3, active compounds read low 1.02 | S. cerevisiae deletion strains, locus YLR258W, strain gsy2, active compounds read low 1.01 | S. cerevisiae deletion strains, locus YLR262C, strain YPT6 (second series), active compounds read low 1.03 | S. cerevisiae deletion strains, locus YLR320W, strain mms22, active compounds read low 1.03 | S. cerevisiae deletion strains, locus YLR342W, strain FKS1, active compounds read low 1 | S. cerevisiae deletion strains, locus YLR357W, strain rsc2, active compounds read low 1 | S. cerevisiae deletion strains, locus YLR370C, strain arc18, active compounds read low 1.03 | S. cerevisiae deletion strains, locus YLR384C, strain iki3, active compounds read low 1.01 | S. cerevisiae deletion strains, locus YML120C, strain ndi1, active compounds read low 1.02 | S. cerevisiae deletion strains, locus YMR058W, strain fet3, active compounds read low 1.02 | S. cerevisiae deletion strains, locus YMR125W, strain sto1, active compounds read low 1.03 | S. cerevisiae deletion strains, locus YMR129W, active compounds read low 1.02 | S. cerevisiae deletion strains, locus YMR205C, strain PFK2, active compounds read low 1.03 | S. cerevisiae deletion strains, locus YMR231W, strain pep5, active compounds read low 1.03 | S. cerevisiae deletion strains, locus YNL071W, strain lat1, active compounds read low 1.02 | S. cerevisiae deletion strains, locus YNL209W, strain ssb2, active compounds read low 1.01 | S. cerevisiae deletion strains, locus YNL248C, strain rpa49, active compounds read low 1.05 | S. cerevisiae deletion strains, locus YNL322C, strain KRE1 (second series), active compounds read low 1.02 | S. cerevisiae deletion strains, locus YNR049C, strain mso1, active compounds read low 1.01 | S. cerevisiae deletion strains, locus YOR001W, strain rrp6, active compounds read low 1.01 | S. cerevisiae deletion strains, locus YOR070C, strain gyp1, active compounds read low 1.02 | S. cerevisiae deletion strains, locus YOR080W, strain dia2, active compounds read low 1.02 | S. cerevisiae deletion strains, locus YOR083W, strain WHI5, active compounds read low 1.01 | S. cerevisiae deletion strains, locus YOR106W, strain vam3, active compounds read low 1.02 | S. cerevisiae deletion strains, locus YOR265W, strain rbl2, active compounds read low 1.01 | S. cerevisiae deletion strains, locus YOR270C, strain vph1, active compounds read low 1.11 | S. cerevisiae deletion strains, locus YOR290C, strain snf2, active compounds read low 1.02 | S. cerevisiae deletion strains, locus YPL051W, strain arl3, active compounds read low 1.01 | S. cerevisiae deletion strains, locus YPL078C, strain atp4, active compounds read low 1.04 | S. cerevisiae deletion strains, locus YPL106C, strain sse1, active compounds read low 1.02 | S. cerevisiae deletion strains, locus YPL240C, strain hsp82, active compounds read low 1
